High-throughput results as filed in PubChem.
The list is not random: actives were taken first. Their share in the collection is about 12%.
ALDH1A1 inh: inhibitors of human aldehyde dehydrogenase 1A1; P00352; Purified ALDH1A1, NADH fluorescence, propionaldehyde substrate; Potency, µM (series often up to 75.3 µM), actives largely listed as inhibitors; hit rate 7.3% among 220,000; AID 1030; active = well fitted inhibition curve with a large enough effect, not every such curve was filed as active; inconclusive = small, poorly fitted or top-dose-only effect, or another doubt; inactive = no such curve, though single readings can be large or run the other way
RORg inh: ROR gamma (mouse) transcription inhibition; Drosophila S2 Gal4-RORgamma UAS-luciferase reporter, 20 h; Potency, µM (series often up to 53.6 µM), most hits filed as inhibitors; hit rate 5.4% among 310,000; AID 2551; note: nearly all actives have a fitted effect of over 60% in size
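Schneider cells (Drosophila), stable Gal4 DBD–ROR gamma + UAS-luc; 1 hr cmpd preincubation; Cu2+ induction 700 uM final; 20 hr ambient; luminescence.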
Gal4-VP16 FLuc: Gal4-VP16 reporter inhibition counter-screen; Drosophila S2 Gal4-VP16 UAS-luciferase, luminescence, 20 h; Potency, µM (highest dose often 53.6 µM), most hits filed as inhibitors; hit rate 3.5% among 310,000;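 note: Gal4-VP16 expression switched on by copper sulfate through the metallothionein promoter; nearly all actives have a fitted effect of over 50% in size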
Sfp inh: blocks B. subtilis Sfp PPTase activity | Q9F4F7 | Biochemical Sfp PPTase activity, qHTS | Potency, µM, usual class: inhibitors | hit rate 3.5% among 310,000 | AID 1490;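 note: the enzyme is Sfp with the accession as filed and its product quenches rhodamine fluorescence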
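Fluorescence-quenching assay: 15 nM Sfp-PPTase preincubated 15 min at room temperature with compound, then 5 uM rhodamine-CoA and 12.5 uM BHQ-2-labelled YbbR peptide added. Fluorescence (ex 525/em 598 nm) read at start and after 30 min; difference gives rate.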
PLK1 PBD inh: PLK1 (human) polo-box domain binding inhibition. Plk1 PBD binding of FITC phosphopeptide, fluorescence polarization. hit rate 2.8% among 360,000. Potency, µM, hits mostly inhibitors. AID 720504. P53350; note: series mostly up to about 57 µM; nearly all actives have a fitted effect of over 65% in size
Target sequence (P53350 whole entry, looked up, the tested form may be a part): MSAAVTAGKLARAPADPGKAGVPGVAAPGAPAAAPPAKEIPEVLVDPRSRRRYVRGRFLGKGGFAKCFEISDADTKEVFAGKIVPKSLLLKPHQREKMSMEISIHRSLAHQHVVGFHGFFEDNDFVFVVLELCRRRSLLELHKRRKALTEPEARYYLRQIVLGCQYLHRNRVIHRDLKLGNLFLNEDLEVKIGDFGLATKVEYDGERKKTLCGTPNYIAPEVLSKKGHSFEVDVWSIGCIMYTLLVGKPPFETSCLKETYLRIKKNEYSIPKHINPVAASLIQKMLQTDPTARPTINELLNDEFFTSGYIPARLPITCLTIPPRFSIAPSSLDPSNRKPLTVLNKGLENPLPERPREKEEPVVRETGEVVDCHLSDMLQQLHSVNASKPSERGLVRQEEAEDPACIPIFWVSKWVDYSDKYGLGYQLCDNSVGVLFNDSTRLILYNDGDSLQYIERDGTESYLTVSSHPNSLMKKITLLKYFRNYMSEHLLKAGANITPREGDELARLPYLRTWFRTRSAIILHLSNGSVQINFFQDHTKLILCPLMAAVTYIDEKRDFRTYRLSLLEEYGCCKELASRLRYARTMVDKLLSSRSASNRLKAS
Large screens that a line does not name were inactive. Unless noted, calls come from the whole dose curve; as a rule, active = well fitted curve in the direction sought with a large enough effect; inconclusive = small, poorly fitted or top-dose-only effect, or another doubt; inactive = no such curve, though single readings can be large; an effect the other way counts as inactive or inconclusive.

Cc1cc(OC(=O)c2ccccc2Br)cc(=O)n1C	PLK1 PBD inh 21µM
CC(C)n1ncc2c(C(=O)O)cc(C3CC3)nc21	PLK1 PBD inh 30µM (no result: ALDH1A1 inh)
Cc1cc(-c2nc3ccccc3[nH]2)ccc1N	ALDH1A1 inh inconclusive, RORg inh inconclusive, Gal4-VP16 FLuc inconclusive
CC(=O)c1ccc(NC(=S)N(CCCN(C)C)Cc2ccccc2)cc1	none (no result: ALDH1A1 inh)
COc1cc(-c2cccs2)cc(=O)c2c(C)oc(C)c12	ALDH1A1 inh inconclusive, Sfp inh 45µM
O=C(CC1S/C(=N/N=C/c2cccnc2)NC1=O)Nc1ccccc1 (configuration not stated)	none
O=C(CCN1CCN(c2ccccc2)CC1)N/N=C/c1ccc([N+](=O)[O-])o1	RORg inh 17.8µM
O=[N+]([O-])c1ccccc1/C=N/NC1=NS(=O)(=O)c2ccccc21	ALDH1A1 inh inconclusive, Sfp inh inconclusive
C[C@H](N[C@@H](C)COc1ccccc1)[C@H](O)c1ccc(O)cc1	none (no result: PLK1 PBD inh)
CCNc1ncc2nc(-c3ccc(OC)cc3)c(=O)n(Cc3cccs3)c2n1	ALDH1A1 inh inconclusive (no result: PLK1 PBD inh)
Cc1ccc(-c2nc3c(c(=O)[nH]c(=O)n3Cc3ccccc3)n2C)o1	ALDH1A1 inh inconclusive, RORg inh inconclusive, Sfp inh 10µM
CCOC(=O)Nc1ccc(Oc2ccccc2)cc1	RORg inh inconclusive
COc1ccc(N=Nc2nc(-c3ccccc3)c(-c3ccccc3)[nH]2)cc1	RORg inh 2.24µM, Gal4-VP16 FLuc 2.82µM
Nc1nc(SCC(=O)c2ccc(Oc3ccccc3)cc2)n[nH]1	ALDH1A1 inh 14µM, Sfp inh 50µM
CCOC(=O)CNC(=O)c1sc(NC(=O)c2ccccc2F)nc1C	RORg inh inconclusive, Gal4-VP16 FLuc 2.51µM
Nc1cccc(B(O)O)c1	ALDH1A1 inh inconclusive (no result: PLK1 PBD inh)
Cc1ccc(-c2nnc(SCC(=O)N/N=C/c3ccccc3C(=O)O)n2-c2ccccc2)cc1	ALDH1A1 inh inconclusive (no result: PLK1 PBD inh)
COc1ccc(N2CCN(C(=O)CCc3ccc(S(=O)(=O)NCC(C)C)cc3)CC2)cc1	ALDH1A1 inh 13µM, RORg inh inconclusive, Gal4-VP16 FLuc inconclusive
Cc1sc2nc(-c3ccncc3)[nH]c(=O)c2c1-c1ccccc1	ALDH1A1 inh inconclusive (no result: PLK1 PBD inh)
O=S(=O)(c1ccccc1)c1nc(-c2ccccc2)oc1NCc1cccnc1	ALDH1A1 inh 25µM
COc1cc(-c2nnc(SCC(=O)c3cc(C)n(CC4CCCO4)c3C)o2)cc(OC)c1OC (configuration not stated)	ALDH1A1 inh inconclusive, Sfp inh 89µM
CC(N)(Cc1ccc(O)c(O)c1)C(=O)O (configuration not stated)	ALDH1A1 inh 2.2µM (no result: RORg inh, Gal4-VP16 FLuc, Sfp inh, PLK1 PBD inh)
O=C(CC1CC2CCC1C2)N1CCN(S(=O)(=O)c2ccc(F)cc2)CC1 (configuration not stated)	none (no result: ALDH1A1 inh, RORg inh, Gal4-VP16 FLuc, Sfp inh)
CCn1c(NC(=O)c2cccs2)nc2ccccc21	RORg inh 0.71µM, Gal4-VP16 FLuc 1.1µM
CCCCCCC1CC(=CN(C)C)C(=O)O1 (configuration not stated)	none (no result: ALDH1A1 inh, RORg inh, Gal4-VP16 FLuc, Sfp inh)
CC(=C/C=C/C(C)=C/C=C/C=C(C)/C=C/C=C(C)/C=C/C(=O)O)/C=C/C(=O)O	none (no result: Sfp inh, PLK1 PBD inh)
O=C(Nc1ccc(F)c(Cl)c1)c1ccc2sc([C@H]3C[C@H](O)[C@@H](CO)O3)nc2c1	none (no result: ALDH1A1 inh, RORg inh, Gal4-VP16 FLuc, Sfp inh)
CCN(CC)S(=O)(=O)c1cc(C(=O)OCC(=O)Nc2cccc(S(=O)(=O)N(C)C)c2)ccc1F	none
N#Cc1ncc(-c2ccc3c(c2)OCCOCCOCCOCCOCCO3)nc1C#N	RORg inh 11µM, Gal4-VP16 FLuc 4.5µM
c1ccc(Nc2scc(-c3ccccc3)[n+]2Cc2ccco2)cc1	ALDH1A1 inh 10µM, Gal4-VP16 FLuc inconclusive, Sfp inh 20µM
CC(C)Oc1cccc(-c2cc(C(=O)NN3CCOCC3)c3ccccc3n2)c1	none (no result: ALDH1A1 inh)
CC1=C/C(=N\NC(=S)Nc2cccnc2)CC(C)(C)C1	ALDH1A1 inh 12µM, RORg inh 1.8µM, Gal4-VP16 FLuc 3.2µM
CC(=O)NC(NC(C)=O)c1ccc(N(C)C)cc1	ALDH1A1 inh 2.2µM
COC(=O)[C@@]1(Cc2ccc(OC)cc2)[C@H]2c3cc(C(=O)N4CCCC4)n(Cc4cc(F)c(F)c(F)c4)c3C[C@H]2CN1C(=O)c1ccccc1	none (no result: PLK1 PBD inh)
O=C(O)CCNC(=O)/C(=C\c1ccco1)NC(=O)c1ccco1	Sfp inh 79.4µM (no result: ALDH1A1 inh)
O=C(N/N=C/c1ccc(-c2cccc([N+](=O)[O-])c2)o1)c1ccccc1O	RORg inh 3.2µM, Gal4-VP16 FLuc 2.2µM, Sfp inh inconclusive
CC(=O)Nc1ccn(C2OC(C(COC(C)=O)NC(=O)C(COCc3ccccc3)NC(=O)OC(C)(C)C)C(OC(C)=O)C2OC(C)=O)c(=O)n1 (configuration not stated)	none (no result: ALDH1A1 inh, PLK1 PBD inh)
